Measured values as given in PubChem BioAssay AID624330 (Southern Research Specialized Biocontainment Screening …, 2012).
Several values for one entry are separate records, joined by “and”; a condition that tells them apart may be missing. Identical values can stand only once. In all, about 340,000 compounds went through this assay and about 2,100 (0.62%) were called active.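 How the source made its calls: active means first-screen hits whose inhibition reached a set limit at any dose in the follow-up dose series; inconclusive means inhibition above the set first-screen limit but never retested; inactive means the rest.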 These entries were drawn from the full list. Results with a measured potency or affinity are listed apart.

biological target: Rac GTPase-activating protein 1 (Homo sapiens) (UniProt Q9H0H5); assay: MgcRacGAP GTPase-activating activity inhibitors, confirmation, biochemical, ADP Hunter fluorescence, primary and confirmatory (AID 624330); settings: MgcRacGAP-stimulated Rac1 GTP hydrolysis, at 30 µM, active compounds read high, GST-tagged Rac1 F28L mutant substrate;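 further: fluorescence reports GDP produced by GAP-driven GTP hydrolysis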
Sequence (Q9H0H5 whole entry, looked up): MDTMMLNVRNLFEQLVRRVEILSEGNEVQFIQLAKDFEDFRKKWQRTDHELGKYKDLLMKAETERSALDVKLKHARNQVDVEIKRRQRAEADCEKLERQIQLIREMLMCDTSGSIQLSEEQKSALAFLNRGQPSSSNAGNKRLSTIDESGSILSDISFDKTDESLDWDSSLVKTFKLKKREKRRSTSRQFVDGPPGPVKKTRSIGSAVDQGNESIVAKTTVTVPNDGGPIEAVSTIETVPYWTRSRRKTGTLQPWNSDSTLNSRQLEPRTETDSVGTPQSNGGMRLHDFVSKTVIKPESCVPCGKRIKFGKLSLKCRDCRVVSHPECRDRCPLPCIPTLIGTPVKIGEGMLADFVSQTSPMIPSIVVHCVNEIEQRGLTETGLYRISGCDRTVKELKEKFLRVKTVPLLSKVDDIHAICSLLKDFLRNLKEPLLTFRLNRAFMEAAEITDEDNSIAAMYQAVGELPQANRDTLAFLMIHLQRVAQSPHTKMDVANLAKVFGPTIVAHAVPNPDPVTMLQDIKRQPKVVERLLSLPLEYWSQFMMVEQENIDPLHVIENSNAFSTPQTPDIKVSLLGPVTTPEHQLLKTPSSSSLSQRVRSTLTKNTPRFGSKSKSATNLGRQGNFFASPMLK

inhibition, inactive:
COc1c(N)c2c(c([N+](=O)[O-])c1OC)C(=O)OC2 -0.66%
C/C(=N\OCC(=O)Nn1c(=O)[nH]c2ccccc2c1=O)c1ccccc1 10.5%
Cc1cc(C)nc(NN=C(c2ccccc2)c2ccccc2)n1 7.14%
CC1=C(C(=O)Nc2ccccc2C(=O)NCCCOC(C)C)SCCO1 -0.28%
O=C(Nc1ccccc1)c1cccc(N2C(=O)C3C4C=CC(C4)C3C2=O)c1 (stereo unspecified) 8.69%
O=C(Nc1ccc(Br)cc1)c1cccc(N2C(=O)C3C4C=CC(C4)C3C2=O)c1 (stereo unspecified) 7.3%
CN1CCOCCOCCN(C)C1=O 8.52%
O=C(Cc1cccc2ccccc12)NC(=S)Nc1cccc(C(=O)O)c1 5.5%
COc1cc(/C=N/NC(=O)NC23CC4CC(CC(C4)C2)C3)ccc1OCC(N)=O 7.72%
COc1ccc(C=NNC(=O)NN=Cc2ccc(OC)c(OC)c2)cc1OC 3.42%
O=C(N/N=C/c1ccncc1)NC12CC3CC(CC(C3)C1)C2 10.9%
COc1ccc(C=NNC(=S)NC23CC4CC(CC(C4)C2)C3)cc1OC 7.09%
COc1ccc(/C=N/N=C2\CC3CCC2(C)C3(C)C)cc1O (stereo unspecified) 5.9%
O=C(N/N=C/c1ccc(O)cc1O)NC12CC3CC(CC(C3)C1)C2 15%
COc1ccc(/C=C2/S/C(=N/N=C3\CC4CCC3(C)C4(C)C)NC2=O)cc1 (stereo unspecified) 7.33%
COc1ccc(/C=N/NC(=O)C2C3CCCCC32)cc1OC (stereo unspecified) 10.4%
COc1ccc(C(=O)NCC(=O)N/N=C(\C)c2ccco2)cc1OC -0.25%
CCOC(=O)CNc1nc(Cl)nc(Nc2ccc(Cl)cc2)n1 -8.39%
CCCCn1nnc(N(C(=O)c2cccs2)C(=O)c2cccs2)n1 -4.48%
CC(C)CC(=O)NC(=S)Nc1ccc(N2CCOCC2)c(Cl)c1 2.66%
S=C(c1ccc(-c2ccc(Cl)cc2Cl)o1)N1CCCCC1 10.8%
O=C(COc1ccc(Cl)cc1)NNC(=O)c1ccncc1 8.55%
Cc1ccc(NC(=O)c2sccc2C)cc1S(=O)(=O)N(C)C 11.1%
COc1ccc2c(c1)C1NC(=S)N[C@@](C)(O2)C1C(=O)Nc1ccccc1 (stereo partly specified) 9.66%
COc1nn(CC(=O)N2N=C(C(F)F)CC2(O)C(F)F)cc1[N+](=O)[O-] (stereo unspecified) 5.35%
CC(C)CN1CCC(=O)N([C@H](CN=[N+]=[N-])Cc2ccccc2)CC1 7.37%
O=C(NN=Cc1cc([N+](=O)[O-])ccc1O)c1cccc2ccccc12 4.07%
COc1ccc(/C=N/NC(=O)NC23CC4CC(CC(C4)C2)C3)c(OC)c1 0.89%
O=C(N/N=C/c1ccccc1O)NC12CC3CC(CC(C3)C1)C2 7.17%
COc1ccccc1N1CCN(C2CCCN(C(=O)c3ccsc3)C2)CC1 (stereo unspecified) 9.49%
Cc1nnc(SCC(=O)NNC(=O)COc2ccc(Cl)cc2)s1 3.46%
CCN(CC)c1ccc(C(=C2C=CC(=[N+](CC)CC)C=C2)c2ccc(S(=O)(=O)O)cc2S(=O)(=O)[O-])cc1 25.4%
CCN(CC)c1ccc(C(=O)NN)cc1 10%
CCN(CC)c1ccc(C(=O)NNC(=O)CCNC(=O)c2ccccc2)cc1 7.48%
CCN(CC)c1ccc(C(=S)NCc2ccccc2)cc1 9.69%
CC(C)(/C=N/NC(=O)CSCc1ccccc1Cl)CCC#N 4.57%
Cc1nc(NC(=O)C2CC2)sc1C(=O)Nc1ccccc1 12.6%
CCc1ccc(NS(=O)(=O)c2ccc3[nH]c(=O)[nH]c3c2)cc1 -4.35%
Cn1c(SCC(=O)NC2CCS(=O)(=O)C2)nnc1-c1ccco1 (stereo unspecified) -3.56%
O=C(CCNC(=O)c1ccccc1)NC1CCCc2ccccc21 (stereo unspecified) 6.57%
Cc1ccc(S(=O)(=O)NCCc2ccncc2)cc1[N+](=O)[O-] 2.26%
CCN(CC)S(=O)(=O)c1cccc(-c2n[nH]c(=S)n2/N=C/c2ccc(Br)cc2)c1 12.8%
CCN(CC)S(=O)(=O)c1cccc(-c2n[nH]c(=S)n2/N=C/c2ccc(OC)cc2)c1 8.14%
CC(=O)Nc1ccc(Oc2ccc(-c3noc(C)n3)cc2)cc1 10.9%
CC(NC(=O)Cc1cccc(C(F)(F)F)c1)c1ccc(F)cc1 (stereo unspecified) 0.98%
CCOC(=O)c1c(C)nsc1NC(=O)C1CCCCC1 -1.81%
CCOC(=O)c1sc(NC(C)=O)nc1C 6.36%
CCOC(=O)c1c(C)nsc1NCc1ccccc1 10.9%
CCOC(=O)c1sc(NC(=O)CC)nc1C 7.69%
O=C(NCCO)c1ccc(-c2nnc(N3CCOCC3)c3ccccc23)cc1 1.36%
O=C1CCc2cc(S(=O)(=O)Nc3ccc(F)cc3)cc3c2N1CC3 6.87%
N=C(N)c1ccccc1 2.01% and 4.94%
N=C(N)c1ccc(O)cc1 3.97%
O=[N+]([O-])c1ccc(C=CC=Cc2ccccc2)cc1 5.54%
O=[N+]([O-])/C=C\c1ccc(N2CCOCC2)cc1 24%
Cc1cccc(Cn2cc(/C=C/[N+](=O)[O-])c3ccccc32)c1 3.28%
O=[N+]([O-])/C=C/c1cn(Cc2ccccc2)c2ccccc12 4.89%
CS(=O)(=O)N(CC(=O)NCCSCc1ccco1)c1ccc(Cl)cc1 5.58%
Cc1ccc(N(CC2CO2)S(=O)(=O)c2ccc([N+](=O)[O-])cc2)cc1 (stereo unspecified) 4.81%
COC(=O)c1ccc(NC(=O)C2CCN(C(=O)Nc3ccccc3)CC2)cc1 5.55%
O=[N+]([O-])c1ccc(N2CCCC2)c([N+](=O)[O-])c1 6.43%
O=[N+]([O-])c1cc(C(F)(F)F)ccc1N1CCN(CCO)CC1 4.15%
Cc1nn(CC(=O)Nc2ccc3c(c2)OCCO3)c(C)c1[N+](=O)[O-] 0.26%
O=C(O)/C=C/c1cnn(-c2ccccc2)c1 2.55%
CCOC(=O)/C=C/c1cnn(-c2ccccc2)c1 6.95%
CCN=C1S/C(=C\c2cc(Cl)c(OC)c(OC)c2)C(=O)N1CC 4.7%
O=C(NNS(=O)(=O)c1ccc(F)cc1)c1ccc(O)cc1 6.98%
COc1ccc(Cn2nnnc2CN2CCOCC2)cc1 7.47%
CCOC(=O)Cn1nnnc1CN1CCN(c2ccc(OC)cc2)CC1 14.7%
C=CCN(c1ccccc1)S(=O)(=O)c1cccc(C(=O)Nc2ncccc2O)c1 -0.92%
Cc1ccc(N(C(=O)Cn2nnc(-c3ccccc3F)n2)C(C(=O)NC2CCCC2)c2ccncc2)cc1 (stereo unspecified) 6.05%
COc1ccc(OC)c(-c2csc(NC(=O)COC(=O)c3ccc(NC(=O)CC#N)cc3)n2)c1 5.16%
Cc1cc(C(=O)NC(C)C2CCCO2)cs1 (stereo unspecified) -7.59%
CCCn1c(=O)c2ccccc2n2c(SCC(N)=O)nnc12 18.7%
CCCn1c(=O)c2ccccc2n2c(SCCOc3ccccc3)nnc12 4.68%
Cc1ccc(NC(=O)CN(C)S(=O)(=O)c2ccc3c(c2)n(C)c(=O)c(=O)n3C)cc1 7.39%
CCOC(=O)C(=NC(C)CC)NNc1ccc(Br)cc1 (stereo unspecified) 9.58%
O=C(CN1CCN(C(=O)c2ccco2)CC1)Nc1cccc([N+](=O)[O-])c1 4.6%
O=[N+]([O-])c1ccc(N2CCN(Cc3cccc([N+](=O)[O-])c3)CC2)cc1 0.8%
O=C(c1ccco1)N1CCN(Cc2cccc(F)c2)CC1 14.6%
O=[N+]([O-])c1cccc(CN2CCCCCC2)c1 10.9%
O=C(c1c(Cl)cccc1Cl)N1CCN(c2ncccn2)CC1 14.4%
O=[N+]([O-])c1cccc(CN2CCN(c3ncccn3)CC2)c1 25.4%
O=C(c1c(Cl)cccc1Cl)N1CCCCCC1 7.13%
O=[N+]([O-])c1ccc(S(=O)(=O)N2CCN(Cc3ccco3)CC2)cc1 15.9%
C[C@H](NC(=O)C1CC(=O)N(c2ccc3c(c2)OCCO3)C1)C(=O)N1CCCCC1 (stereo partly specified) 7.93%
CCC(CC)NC(=O)COC(=O)c1cc(Br)ccc1Cl 7.43%
CC(C)NC(=O)CN(Cc1ccc(F)cc1)C(=O)CCC(=O)Nc1ccccn1 4.82%
CC(=O)c1ccc(N=Nc2ccc(C)cc2)cc1 3.59%
COc1ccc(C(C)=O)cc1CN1C(=O)NC2(CCCCCC2)C1=O -0.57%
Cc1ccc(S(=O)(=O)N(C)CCN(C)S(=O)(=O)c2ccc(C)cc2)cc1 6.45%
Cc1cccc(OCC(=O)N(Cc2ccc(F)cc2)C2CCS(=O)(=O)C2)c1C (stereo unspecified) 9.11%
O=C(N/N=C/C(Cl)=C/c1ccccc1)c1ccccn1 2.22%
COc1ccc(-c2csc3nc(C)n(-n4cccc4)c(=O)c23)cc1OC 2.59%
CCCCOC(=O)C1=C(C)Nc2ncnn2C1c1ccc(OCC)c(OC)c1 (stereo unspecified) 4.44%
O=C(Nc1nccs1)C1CC=CCC1 (stereo unspecified) 0.32%
O=C(NNC(=O)C1CC=CCC1)c1ccccc1O (stereo unspecified) -10.1%
COC(=O)c1ccc(NC(=S)Nc2ccccc2)cc1 5.58%
COC(=O)c1ccc(NC(=S)Nc2ccc3ccccc3c2)cc1 15.3%
CC(=O)Nc1ccc(NC(=S)NC(=O)C2CCCC2)cc1 9.09%
O=C(NC(=S)Nc1ccc(F)cc1)C1CCCCC1 6.1%
